ELG1 genotox: inducers of genotoxicity in HEK293T ELG1-luciferase cells | 330,000 compounds, 1.3% hits | HEK293T ELG1-luciferase reporter, luminescence, 16 h | Potency, µM (series often up to 46 µM), for the others: top-dose activity change, positive = activation, hits mostly activators | AID 504466; note: % of control where 0% means no effect; nearly all actives have a fitted effect of over 60% in size
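Genotoxicity was scored as increased ELG1-luciferase reporter signal, measured by ONE-Glo luminescence (30 min, room temperature). Compound or vehicle exposure of the HEK293T reporter cells lasted 16 hr at 37°C.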
ELG1 repair inh: ELG1-dependent DNA repair inhibition; AID 504467; HEK293T ELG1-luciferase reporter, luminescence, 16 h; DNA damage induced by 5-fluorouridine; Potency, µM (top dose mostly 46.1 µM), for inactives: at the top dose activity change, negative = inhibition, actives largely listed as inhibitors; 330,000 compounds, 2.3% hits; note: % is set by controls: 0 for no effect and ±100 for the full control effect; nearly all actives have a fitted effect of over 55% in size
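Step one: seed 2,000 cells per well. Step two: pin-transfer compound or DMSO alongside 5-fluorouridine. Step three: incubate 16 hr, 37 °C, 5% CO2. Step four: add ONE-Glo, wait 30 min, read luminescence.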
NPC1 promoter act: NPC1 promoter activation. Huh7 NPC1 promoter luciferase reporter, 24 h. Potency, µM (series often up to 9.22 µM), for the others: top-dose activation, most hits filed as activators. 320,000 compounds, 2.4% hits; note: % of control where 0% means no effect; nearly all actives have a fitted effect of over 60% in size
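Huh7 cells stably carrying NPC1 promoter–luciferase, plated in Opti-MEM with 10% FBS for 2 h, were exposed to compound in DMSO for 24 h at 37 °C; luciferase reagent was added for 10 min and luminescence read.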
Rab9 prom act: activators of Rab9 promoter. AID 485297. 320,000 compounds, 2.8% hits. Huh7 Rab9 promoter-luciferase reporter, luminescence, 24 h. Potency, µM (series often up to 9.22 µM), inactives show at the highest dose activation, negative = inhibition, usual class: activators; note: % of control where 0% means no effect; nearly all actives have a fitted effect of over 60% in size
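Cell-based reporter: Huh7 stable for Rab9 promoter-driven luciferase, plated in reduced-serum medium with 10% FBS at 1500 cells/well, compound-treated 24 h at 37 °C, luminescence read after 10 min reagent.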
SMN2 splice up: enhancers of SMN2 splice variant expression. 210,000 compounds, 2.8% hits. HEK293 SMN2-luciferase splicing reporter, luminescence, 30-36 h. Potency, µM (titrated, usually from 46.1 µM), for the others: at the highest dose activity change, positive = activation, hits mostly activators; note: % of control where 0% means no effect; nearly all actives have a fitted effect of over 55% in size
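HEK293 cells carry an SMN2 […]–luciferase reporter in which exon 7 inclusion puts luciferase in frame. Cells were plated 10-12 h before compound addition, then incubated 30-36 h at 37C. ONE-Glo luminescence was read; sodium butyrate at 4.5 mM final served as control.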
FLuc modulator: inhibits or activates purified firefly luciferase, miR-21 counter-screen | AID 588342 | Potency, µM (titrated, usually from 57.5 µM), inactives show top-dose activity change, negative = inhibition, hits mostly inhibitors | 360,000 compounds, 6.9% hits | P08659 | purified FLuc, Km substrates, luminescence inhibition;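 note: plate controls were vehicle for no effect and reference inhibitor for full effect; nearly all actives have a fitted effect of over 55% in size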
Target sequence (P08659 whole entry, looked up): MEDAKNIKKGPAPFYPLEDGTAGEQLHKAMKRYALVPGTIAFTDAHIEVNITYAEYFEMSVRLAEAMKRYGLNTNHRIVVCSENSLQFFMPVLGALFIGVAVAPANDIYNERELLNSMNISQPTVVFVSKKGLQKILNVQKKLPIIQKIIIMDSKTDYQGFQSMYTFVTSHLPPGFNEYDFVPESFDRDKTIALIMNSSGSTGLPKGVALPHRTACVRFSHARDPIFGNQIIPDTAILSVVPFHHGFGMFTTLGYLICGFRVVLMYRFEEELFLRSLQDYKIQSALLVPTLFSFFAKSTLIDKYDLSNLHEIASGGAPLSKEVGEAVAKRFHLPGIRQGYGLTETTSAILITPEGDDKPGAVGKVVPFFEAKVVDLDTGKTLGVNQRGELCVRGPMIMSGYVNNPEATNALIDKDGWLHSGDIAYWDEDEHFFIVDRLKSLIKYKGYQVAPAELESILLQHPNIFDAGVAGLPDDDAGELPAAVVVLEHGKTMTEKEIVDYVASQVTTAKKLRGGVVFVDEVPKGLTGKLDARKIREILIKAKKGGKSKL
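Biochemical qHTS of compounds, final roughly 60 µM downward over six points, against 10 nM purified firefly luciferase using Km concentrations of substrates (10 uM D-luciferin, 10 uM ATP) in Tris acetate pH 7.5 buffer; luminescence output.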
An asterisk follows results filed as active; ? = inconclusive; . = no result given; [ ] = another dose, or the depositor's remark. Shown are actives, neighbours in structure and some others; about 9.2% of the full set was active somewhere. Calls come from the whole dose curve; as a rule, active = well fitted curve in the direction sought with a large enough effect; inconclusive = small, poorly fitted or top-dose-only effect, or another doubt; inactive = no such curve, though single readings can be large; an effect the other way counts as inactive or inconclusive. Potency is the fitted concentration of half-maximal effect.

SMILES	ELG1 genotox	ELG1 repair inh	NPC1 promoter act	Rab9 prom act	SMN2 splice up	FLuc modulator
O=C(Nc1cccc2nsnc12)c1cccnc1	0%	-18%	0%	1%	-37%	4%
CC(C)CCC[C@@H](C)[C@@H]1CC[C@@H]2[C@H]3CC[C@H]4C[C@@H](N)CC[C@@]4(C)[C@@H]3CC[C@]21C	.	.	.	.	-6%[9.22 µM]	.
COc1ccc(C)cc1-n1nnnc1SCc1csc(C)n1	1%	16%	16%	?	-10%	2%
COc1ccc(C2=NN(c3nc(-c4ccc(CNC(C)=O)cc4)cs3)C(c3ccco3)C2)cc1 (stereo not given)	-4%	6%	1%	-9%	.	-15%
O=C(CSc1ccc(-c2ccccc2)nn1)c1cccs1	?	?	?	?	18µM*	?
COc1ccc(-c2csc(NC(=O)c3ccccc3NS(=O)(=O)c3ccc(C)cc3)n2)cc1	-16%	13µM*	-3%	-18%	-102%	?
COc1ccc(CCNC(=O)C(=O)NCC2OCCN2S(=O)(=O)c2ccc3c(c2)OCCO3)cc1OC (stereo not given)	-10%	12µM*	-1%	3%	.	0%
Cc1ccc2c(cnn2C(=O)CCCC(=O)NCc2ccc(F)cc2)c1	-8%	25%	7%	29%	.	13µM*
CCN(CCS(=O)(=O)c1ccc(Cl)cc1)C(=O)Nc1ccccc1	1%	-14%	-3%	-4%	.	1%
CCC(=O)Oc1ccc(/C=C(\C#N)c2nc3ccccc3[nH]2)cc1OC	.	.	.	.	?	2.7µM*
CCCC(=O)Nc1ccc(C(=O)COC(=O)C2CC2)cc1	15%	?	.	.	.	.
O=C(O)c1ccccc1N[C@H](c1ccccc1)c1ccc2cccnc2c1O	.	.	.	.	-15%[9.22 µM]	.
CCCc1ccc(-c2cc(NC(=O)CSc3n[nH]c(N)n3)n(-c3ccccc3)n2)cc1	?	6%	17%	15%	2%	4.3µM*
O=C(Nc1ccccc1)OCCOc1cccc(Br)c1	3%	2%	2%	7%	.	-9%
COc1cc(NC(=O)c2cnc(N)s2)cc(C(=O)Nc2cccc(C(F)(F)F)c2)c1	-3%	0%	13%	11%	.	12µM*
CC(=O)c1ccc(N2CCN(C(=O)c3cc4c(-c5ccccc5F)nn(C)c4s3)CC2)cc1	-15%	18µM*	2%	2%	-23%	-3%
COC(=O)N/N=C/c1ccc(OC(=O)/C=C/c2ccco2)cc1	-2%	5%	-1%	11%	.	-11%
Nc1c([N+](=O)[O-])c(=O)oc2ccccc12	-2%	0%	-3%	11%	2%	1%
CN(C)c1nc(OCCNC(=O)Nc2ccc(Cl)cc2)nc(N(C)C)n1	-8%	7.3µM*	-5%	-3%	-9%	-3%
CCc1cccc(CC)c1-n1nnc2c(sc3nc(C)cc(C)c32)c1=O	.	.	.	.	-5%	-9%
N#Cc1ccccc1COc1ccc(/C=C/C(=O)O)cc1	-2%	7%	-5%	-18%	-18%	2.4µM*
CCCCn1c(/N=C/c2c[nH]c3ccccc23)nc2ccccc21	-1%	-15%	2%	-1%	-25%	9.5µM*
CCc1nc(SCC(=O)N2CC(=O)Nc3ccccc32)c2c(C)c(C)sc2n1	-8%	23µM*	1%	-2%	-14%	-15%
CC1CC(C)CN(C(=O)COC(=O)/C=C/c2cccc([N+](=O)[O-])c2)C1 (stereo not given)	2%	-8%	-4%	6%	.	-8%
Cc1ccc(N2C(=O)CCSC23C(=O)N(Cc2ccccc2)c2ccccc23)cc1 (stereo not given)	.	.	.	.	.	-11%
SMILES	ELG1 genotox	ELG1 repair inh	NPC1 promoter act	Rab9 prom act	SMN2 splice up	FLuc modulator
Cc1nc2ccccc2c2oc(C(=O)Nc3ccc4c(c3)OCCO4)cc12	-3%	21µM*	12%	-1%	-13%	15µM*
Cc1cc2nc(-c3ccc(SCC(=O)Nc4ccc(S(=O)(=O)N5CCCC5)cc4)nc3)[nH]c2cc1C	?	?	2.5µM*	2µM*	13µM*	0.3µM*
CCOc1cccc(C(=O)NC(=S)Nc2ccccc2)c1	?	?	?	?	11µM*	6.7µM*
O=C(Nc1ccc(C(=O)N2CCOCC2)cc1)c1ccc([N+](=O)[O-])cc1	-15%	1%	2%	-2%	.	-3%
Cn1cccc1C(=O)OCC(=O)Nc1ccc2c(c1)CCC2	21µM*	?	?	?	20%	?
COc1ccc(CCNC(=O)c2ccc(Cl)c(S(=O)(=O)N3CCCC3)c2)cc1	-3%	?	-8%	-13%	.	.
COc1ccc(C(=O)Nc2cc(OC)cc3cccnc23)cc1	1%	11%	0%	1%[1.84 µM]	.	7.6µM*
O=C(N/N=C/c1c(O)ccc2ccccc12)c1cccnc1	7%	3.7µM*	-16%	-45%	.	?
CCc1ccc(-n2nc3cc(C)c(NC(=O)c4cc(OC)cc(OC)c4)cc3n2)cc1	.	.	.	.	2%	1.3µM*
CC(C)CNS(=O)(=O)c1cc(C(=O)O)c(Cl)cc1Cl	2%	?	-4%	-2%	.	-1%
Cc1nn(Cc2ccc(Cl)c(Cl)c2)c(C)c1NC(=O)c1noc2c1CCCCC2	2%	1%	18%	-1%	-47%	2%
CC(=O)NNC(=O)CCn1c2c(c3ccccc31)CCCC2	-5%	-8%	-1%	-6%	.	1%
CC(C)COc1ccc(C(=O)N(Cc2cccc(F)c2)C2CCS(=O)(=O)C2)cc1 (stereo not given)	.	.	.	.	1%	2%
O=C(Oc1ccc2ccccc2c1)c1ccccc1	?	?	0%	-2%	-12%	2.4µM*
O=C(COC(=O)CNC(=O)C1CCCCC1)Nc1ccc2ccccc2c1	13%	?	2%	20%	7%	-10%
Cn1cc(S(=O)(=O)N2CCOCC2)cc1C(=O)NCc1ccccc1Cl	6%	0%	-2%	0%	.	-1%
Clc1ccc(CSc2nc3ncccc3[nH]2)cc1	.	.	.	.	13µM*	6µM*
Oc1ccc(NCc2ccc(OCc3ccccc3Cl)cc2)cc1	.	.	.	.	7%	27µM*
COC(=O)CC1c2ccccc2C(Cc2ccc3c(c2)OCO3)=C(C)N1C(=O)OC (stereo not given)	.	.	.	.	0%	.
O=C1C(c2ccc(C(F)(F)F)cc2)=C(Nc2ccc(Cl)cc2)c2ccccc21	.	.	.	.	6%	2%
Cc1ccc(CN2CCSc3ccc(C(=O)NCCc4ccccc4)cc32)cc1	.	.	.	.	13µM*	-12%
